Laboratory results reported in PubChem BioAssay.
“And” between values parts separate entries of the source, which are not always exact repeats. Equal values may be shown once. For some of these results: Entries with a potency or affinity are not part of this list. The source made the active and inactive calls. Rule as the data show it, unless noted: active = parasite load remaining mostly below about 12% (no sharp cut-off); inactive = mostly above about 10%.

Assays:
[1] = polyglutamine-triggered caspase-3 activation inhibitors, cell-based (AID 1583); settings: polyglutamine-induced caspase-3 activation, cell assay; stronger effect = higher value;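 tested at 10 µM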
[2] = suppressors of polyQ aggregation in yeast, 75Q-TubU reporter (AID 1593); settings: Yeast 75Q polyglutamine aggregation reporter
[3] = rescue of polyQ-huntingtin neuronal dysfunction in worms, whole organism, C. elegans mechanosensory neurons, N-terminal huntingtin (AID 1599); settings: touch response, stronger effect = higher value
[4] = inhibitors of mitochondrial cytochrome c release, biochemical, purified mitochondria (AID 1603); settings: stronger effect = lower value;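 also: mouse liver mitochondria challenged with calcium chloride; signal normalized to the plate average as 100%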
[5] = inhibitors of polyQ protein aggregation (AID 1604); settings: polyglutamine-induced protein aggregation inhibition assay; stronger effect = higher value; tested at 2.5 µM
[6] = enhancers of glutamate uptake in motor neurons, MN-1 cell line (AID 1612); settings: MN-1 motor neuron cells, stronger effect = higher value;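 also: tested at 1 µM final; 0% = mean of DMSO vehicle wells on each plate; positive means more glutamate uptake than control and negative means less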
[7] = suppressors of polyglutamine aggregation in yeast, 75Q-TubH (AID 1616); settings: S. cerevisiae 75Q-TubH polyglutamine aggregation suppression; stronger effect = higher value
[8] = liver-stage malaria parasite growth inhibition, primary screen, cell-based, HepG2, luciferase luminescence, HepG2 viability (AID 624349);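 also: 100% = mean of DMSO negative control wells on the same plate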; settings: P. berghei liver stage in HepG2, luciferase luminescence, concentration not given here; parasite load remaining: stronger effect = lower value; viability: measured here: HepG2 viability without parasites
[9] = differential killing of epithelial or mesenchymal cells, primary screen, imaging, PC-3E GFP, TEM4-18 mCherry, co-culture (AID 1345086;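 active = compounds killing one labelled cell type while sparing the other, by normalised counts and ratio limits, not self-fluorescent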;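 as to all read-outs here: cells exposed to compound for 72 h before imaging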;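 as to red/green cell ratio (normalised): normalised mesenchymal count divided by normalised epithelial count so high means epithelial killing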); settings: imaging cell counts, at 1 µM; for red/green cell ratio (normalised): actives lie on both sides, counts scaled to control wells, 1 = unselective
[10] = sensitizers of A549 cells to miR-34 induction, primary screen, imaging, A549 dox-inducible miR-34, nuclei and caspase counts (AID 1347080;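 active = compounds whose cell count with miR-34 switched on is under 0.7 times the count with it off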); settings: A549 miR-34 inducible, Hoechst nuclei count, 48 h
[11] = reducers of polyQ inclusions in PC12 cells, cell-based, NGF-treated PC12, GFPQ80 (AID 1614); settings: PC12 NGF-treated GFP-polyQ80 inclusion reduction;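 also: lower means fewer inclusions and 0 means no inclusions at all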
[12] = measured here: epithelial PC-3E GFP cell survival
[13] = measured here: mesenchymal TEM4-18 mCherry cell survival
[14] = stronger effect = lower value, cell number ratio, induced over uninduced
[15] = measured here: relative caspase fold change +Dox/-Dox
[16] = measured here: total cells with miR-34 induction, stronger effect = lower value
[17] = measured here: total cells without miR-34 induction

Row | SMILES | inhibition [1] [%] | score [2] | rescue above control [3] | cytochrome c release ratio [4] | inhibition of aggregation [5] [%] | glutamate uptake change [6] [%] | aggregation suppression score [7] | parasite load remaining [8] | viability [8] | red/green cell ratio (normalised) [9] | normalised cell number [9, 12] | normalised cell number [9, 13] | fold change [10, 14] | fold change [10, 15] | cell count [10, 16] | cell count [10, 17] | inclusion score [11]
1 | CC1(C)C2CC[C@]3(C)C(C(=O)C=C4[C@@H]5C[C@@](C)(C(=O)O)CC[C@]5(C)CC[C@]43C)[C@@]2(C)CC[C@@H]1OC(=O)CCC(=O)O (some centres undefined) | 59.3 | 2.57 | -3.48 | 3.47 | 66.7 | -2.75 | 1.68 | 124% (inactive) and 24.9% (inactive) | 99.6% and 85.2% | 0.99 (inactive) | 1.01 | 1 | 0.887 (inactive) | 2.9 | 10800 | 12200 | 
2 | Nc1ccn(C2O[C@H](CO)[C@@H](O)[C@@H]2O)c(=O)n1 (some centres undefined) | 26 | 1.28 | 1.26 | 1.03 | 77.5 | -13.5 | 1.27 | 129% (inactive) and 95.7% (inactive) | 74% and 95.8% | 1.61 (inactive) | 0.27 | 0.43 | 0.952 (inactive) | 1.13 | 1930 | 2030 | 
3 | CCC[C@@H]1C[C@@H](C(=O)N[C@H]([C@H]2O[C@H](SC)[C@H](O)[C@@H](O)[C@H]2O)[C@H](C)O)N(C)C1 | 3.68 | 1.23 | 8.96 | 0.99 | 67.6 | -19.8 | 1.16 | 81.5% (inactive) and 50.6% (inactive) | 72.6% and 86.3% | 1.04 (inactive) | 1.09 | 1.13 | 0.939 (inactive) | 2.92 | 11900 | 12700 | 2
4 | CCC(=O)OCC(=O)C1(OC(=O)CC)C(C)CC2C3CCC4=CC(=O)C=CC4(C)C3(Cl)C(O)CC21C (centres undefined) | -26 | 0.15 | -4.19 | 1.11 | 41.7 | 23.7 | 1.25 | 142% (inactive) and 79.4% (inactive) | 78.6% and 97.5% | 1.47 (inactive) | 0.88 | 1.29 | 0.749 (inactive) | 1.52 | 6530 | 8720 | 2
5 | CCOC(=O)OC(C)OC(=O)C1N2C(=O)C(NC(=O)[C@H](N)c3ccccc3)C2SC1(C)C (some centres undefined) | 5.61 | 1.5 | -4.3 | 0.96 | 70.4 | -13.3 | 1.07 | 43.5% (inactive) | 104% | 1.19 (inactive) | 1.07 | 1.27 | 0.906 (inactive) | 2.54 | 11600 | 12800 | 2
6 | CC(=O)O[C@]1(C(C)=O)CCC2C3C[C@H](C)C4=CC(=O)CC[C@]4(C)C3CC[C@@]21C (some centres undefined) | 28.3 | 0.63 | 2.76 | 1.2 | 59.1 | 30.6 | 0.615 | 76.4% (inactive) and 20.6% (inactive) | 71.8% and 85.5% | 1.21 (inactive) | 1.07 | 1.3 | 0.945 (inactive) | 3.26 | 8680 | 9190 | 2.5
7 | N[C@@H]1[C@@H](O)[C@H](O)[C@@H](CO)O[C@H]1O | -15.7 | 0.98 | 5.73 | 0.85 | 66.7 | 9.21 | 1.04 | 80.5% (inactive) and 72% (inactive) | 75.2% and 93.7% | 1.04 (inactive) | 1.08 | 1.12 | 0.914 (inactive) | 0.981 | 11500 | 12600 | 2
8 | C[C@@H]1CC2C3C[C@H](F)C4=CC(=O)C=C[C@]4(C)[C@@]3(F)[C@@H](O)C[C@]2(C)[C@@]1(O)C(=O)CO (some centres undefined) | 14.1 | 1.53 | 11.3 | 1.19 | 57.7 | 16.9 | 0.927 | 21.3% (inactive) | 92.2% | 1.15 (inactive) | 1.15 | 1.33 | 0.92 (inactive) | 1.86 | 7830 | 8520 | 2
9 | CO[C@H]1/C=C/O[C@@]2(C)Oc3c(C)c(O)c4c(O)c(c(C=NN5CCN(C)CC5)c(O)c4c3C2=O)NC(=O)/C(C)=C\C=C\C(C)[C@H](O)[C@@H](C)[C@@H](O)[C@@H](C)[C@@H](OC(C)=O)[C@@H]1C (some centres undefined) | -10.8 | 1.2 | 1.38 | 0.69 | 83.1 | -15.2 | 0.812 | 73.9% (inactive) and 34.2% (inactive) | 73.4% and 91.2% | 1.06 (inactive) | 0.87 | 0.91 | 0.892 (inactive) | 3.2 | 11300 | 12700 | 2
10 | C#C[C@]1(OC(C)=O)CCC2C3CCC4=CC(=O)CC[C@@H]4C3CC[C@@]21C (some centres undefined) | 17.5 | 0.07 | 0.31 | 1.09 | 7.32 | 12.7 | 0.237 | 88.9% (inactive) and 45.6% (inactive) | 69.5% and 94.9% | 1.18 (inactive) | 1 | 1.17 | 0.881 (inactive) | 2.11 | 10900 | 12400 | 
11 | C[C@]12C=CC(=O)C=C1CCC1C3C[C@@H](O)[C@](O)(C(=O)CO)[C@@]3(C)C[C@H](O)[C@@]12F (some centres undefined) | -13.4 | 1.07 | -12.1 | 1.15 | 48.1 | -1.32 | 1.12 | 233% (inactive) and 58.4% (inactive) | 72.6% and 84.9% | 1.46 (inactive) | 0.85 | 1.24 | 0.829 (inactive) | 2.83 | 6430 | 7760 | 2
